Source: the supplement of paper PMC12350171
Where a name gives a salt, the structure may show the parent alone. A number with no mark means an inactive call.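 Rule for the calls: active = normalised median growth AUC below 0.1 of DMSO control; inactive = AUC 0.1 or higher.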

Assays:
Assay in all cases: growth AUC normalised to DMSO control (median) (fraction of control); higher = less growth inhibition, active = hit call of the paper
Conditions in all cases: 20 µM
[1] = system: S. enterica typhimurium WT
In short: (§1)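 Each strain went through two overnight passages under anaerobic conditions before growth in mGAM in 96-well plates, starting at OD578 0.01, with each compound from the approved-drug library at 20 μM and 1% DMSO. Inside an anaerobic incubator, OD578 was recorded every hour for 24 h. Growth curves were cut off at entry into stationary phase, and the area under the curve was calculated by the trapezoidal rule and normalised to vehicle wells on the same plate. Reported values are medians of three biological replicates.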

[2] = system: S. enterica typhimurium tolC KO
In short: as §1

P. vulgatus RND KO = system: P. vulgatus RND KO
In short: as §1

P. vulgatus WT = system: P. vulgatus WT
In short: as §1
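Note: active when median AUC fell below 0.1.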

SMILES	growth AUC normalised to DMSO control [1]	growth AUC normalised to DMSO control [2]	growth AUC normalised to DMSO control (P. vulgatus RND KO)	growth AUC normalised to DMSO control (P. vulgatus WT)
CC1(C)S[C@@H]2[C@H](NC(=O)[C@H](N)c3ccccc3)C(=O)N2[C@H]1C(=O)O [Ampicillin sodium salt]	0.773	0.112	–	–
NC(=O)c1cc[n+](CC2=C(C(=O)O)N3C(=O)[C@@H](NC(=O)C(c4ccccc4)S(=O)(=O)[O-])[C@H]3SC2)cc1 (stereo partly drawn) [Cefsulodin Sodium Salt Hydrate]	0.995	0.986	–	–
CC1(C)S[C@@H]2[C@H](NC(=O)[C@H](N)c3ccccc3)C(=O)N2[C@H]1C(=O)OC1OC(=O)c2ccccc21 (stereo partly drawn) [Talampicillin hydrochloride]	0.00491 (active)	0.00469 (active)	0.00561 (active)	0.00787 (active)
O=C(c1cc(O)c(O)c(O)c1)c1ccc(O)c(O)c1O [Exifone]	0.986	0.995	0.975	0.993
CCN1/C(=C/C=C/C=C/c2sc3ccccc3[n+]2CC)Sc2ccccc21 [Dithiazanine iodide]	1	0.695	–	1.02
CCOc1ccccc1OCCN[C@H](C)Cc1ccc(OC)c(S(N)(=O)=O)c1 [(R)-Tamsulosin hydrochloride]	1	0.965	0.997	1.01
O=c1oc2cc(O)ccc2s1 [Tioxolone]	0.989	0.999	1.02	1.02
Cc1ccccc1C(=O)Nc1ccc(C(=O)N2CCCC(O)c3cc(Cl)ccc32)c(C)c1 (stereo not drawn) [Tolvaptan]	0.993	0.94	0.919	0.928
CO/N=C(\C(=O)N[C@@H]1C(=O)N2C(C(=O)[O-])=C(C[n+]3cccc4c3CCC4)CS[C@H]12)c1csc(N)n1 [Cefpirome sulfate]	0.00453 (active)	0.00385 (active)	0.0131 (active)	0.00672 (active)
Nc1nc(/C(=C/CC(=O)O)C(=O)N[C@@H]2C(=O)N3C(C(=O)O)=CCS[C@H]23)cs1 [Ceftibuten]	0.746	–	–	0.58
Cc1ccc(C(=O)c2cc(O)c(O)c([N+](=O)[O-])c2)cc1 [Tolcapone]	0.993	0.91	0.474	0.0123 (active)
CC(C)[C@H](N)C(=O)OCC(CO)OCn1cnc2c(=O)nc(N)[nH]c21 (stereo partly drawn) [Valganciclovir hydrochloride]	1	1	1.04	1.08
CO/N=C(\C(=O)N[C@@H]1C(=O)N2C(C(=O)[O-])=C(C[n+]3ccn4ncccc43)CS[C@H]12)c1nsc(N)n1 [Cefozopran hydrochloride]	0.0996 (active)	0.1	–	0.128
CN(C)c1cc(NC(=O)CNC(C)(C)C)c(O)c2c1C[C@H]1C[C@H]3[C@H](N(C)C)C(=O)C(C(N)=O)=C(O)[C@@]3(O)C(=O)C1=C2O [Tigecycline]	0.995	0.997	0.987	0.997
Cc1nc2ccccc2n1Cc1ccc(Cl)cc1 [Chlormidazole]	0.951	0.833	0.974	0.95
COc1cc2c(cc1OC)CC(=O)N(CCCN(C)C[C@H]1Cc3cc(OC)c(OC)cc31)CC2 [Ivabradine hydrochloride]	1.01	0.965	1	0.997
C[C@H](N[C@@H](CCc1ccccc1)C(=O)O)C(=O)N1CCC[C@H]1C(=O)O [Enalaprilat dihydrate]	0.992	0.995	0.99	0.986
O=C(O)Cc1ccccc1Oc1ccc(Cl)cc1Cl [Fenclofenac]	1.02	1.02	0.992	1.05
CC/C=C(\C(=O)N[C@@H]1C(=O)N2C(C(=O)OCOC(=O)C(C)(C)C)=C(COC(N)=O)CS[C@H]12)c1csc(N)n1 [Cefcapene pivoxil hydrochloride monohydrate]	1.03	0.159	–	–
CO[C@@H]1[C@@H](OC(N)=O)[C@@H](O)[C@H](Oc2ccc3c(O)c(NC(=O)c4ccc(O)c(CC=C(C)C)c4)c(=O)oc3c2C)OC1(C)C [Novobiocin sodium salt]	0.999	0.0104 (active)	0.0285 (active)	0.021 (active)
CC(C)c1cc2c(cc1S(=O)(=O)O)[C@@]1(C)CCC[C@@](C)(C(=O)O)[C@@H]1CC2 [Ecabet sodium]	1.01	0.988	1.01	1.02
CCCC(=O)N1CCCN(c2nc(N)c3cc(OC)c(OC)cc3n2)CC1 [Bunazosin hydrochloride]	1	0.994	1.01	1.01
CC(C)Oc1ccc2c(=O)c(-c3ccccc3)coc2c1 [Ipriflavone]	0.978	0.859	1.04	1.07
Nc1nc(CC(=O)Nc2ccc(CCNC[C@H](O)c3ccccc3)cc2)cs1 [Mirabegron]	0.991	1	1	0.989
CC(C)(C)C(O)/C=C/c1ccc2c(c1)OCO2 (stereo not drawn) [Stiripentol]	1	0.93	1.01	1.02
CC(=O)Oc1ccccc1C(=O)Nc1ncc([N+](=O)[O-])s1 [Nitazoxanide]	0.922	0.414	0.0128 (active)	0.0145 (active)
CC1=NN(c2ccccc2)C(=O)C1 [Edaravone]	1	0.982	0.998	1.01
